The results in this text go back to PubChem BioAssay (Tox21).

A number with no mark means an inactive call. Results filed as inconclusive are left out. Activity calls are given as the source filed them. Unless noted, calls come from the whole dose curve; as a rule, active = well fitted curve in the direction sought with a large enough effect in the repeat runs; inconclusive = weak or mixed curves; inactive = no such curve, though single readings can be large; an effect the other way counts as inactive or inconclusive.

The target of experiment [1] is Thyrotropin-releasing hormone receptor (Homo sapiens) (UniProt P34981). As to the kind of experiment: qHTS assay to identify small molecule agonists of the thyrotropin-releasing hormone receptor (TRHR) signaling pathway (AID 1346891; calls by dose curve; note: series mostly up to about 58 µM). Summed up:
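TRHR-expressing HEK293 cells were plated 18 h at 37 °C/5% CO2, loaded with calcium dye 2 h at 37 °C, then given compound in DMSO; fluorescence was read kinetically for 3 min at 1 s intervals.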
On the technique in general: Quantitative high-throughput screening tests each substance at several concentrations.

The nature of experiment [2]: Human pregnane X receptor (PXR) small molecule agonists, qHTS cell viability counter screen (AID 1346977). Note: nearly all actives have a fitted effect of over 50% in size. Summed up: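 PXR-Luc HepG2 cells in medium with 5% charcoal-stripped FBS were pre-incubated 5hr, then exposed to compounds for 24hr at 37C. Viability was read in the same wells by CellTiter-Fluor fluorescence, reagent added after 23hr with a 1hr incubation.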
The nature of experiment [3]: Caspase-3/7 induction in HepG2 cells by small molecules, qHTS assay (AID 1346978). Note: nearly all actives have a fitted effect of over 15% in size. Summed up:
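Caspase-3/7 induction was measured by Caspase-Glo 3/7 luminescence (30 min, room temperature) after a 17 hr compound exposure of wild-type HepG2 cells seeded at 2,000 per well and pre-incubated 5 hr.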

Experiment [4] in a line: Caspase-3/7 induction in CHO-K1 cells by small molecules, qHTS cell viability counter screen (AID 1346979). Note: nearly all actives have a fitted effect of over 35% in size. Summed up: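 Wild-type CHO-K1 cells were seeded at 1,500 per well, rested 5hr at 37 C, then exposed to compounds in DMSO. After 16hr, CellTiter-Fluor reagent was added and fluorescence read 1hr later as the viability measure.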
A short description of experiment [5]: Caspase-3/7 induction in CHO-K1 cells by small molecules, qHTS assay (AID 1346980). Note: nearly all actives have a fitted effect of over 15% in size. Summed up: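 Luminescent Caspase-Glo 3/7 read (30min, room temperature) quantified apoptosis induction. Cells were wild-type CHO-K1, treated with compound for 17hr at 37 C and 5% CO2.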
Experiment [6] has as its target Nuclear receptor subfamily 1 group I member 2 (Homo sapiens) (UniProt O75469). As to the kind of experiment: Human pregnane X receptor (PXR) small molecule agonists, qHTS assay (AID 1346982). Note: nearly all actives have a fitted effect of over 35% in size. Summed up:
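We seeded PXR-Luc HepG2 cells in assay medium containing 5% charcoal-stripped FBS, added compounds 5 hr later, incubated 24 hr, and read luminescence with ONE-Glo reagent.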

Experiment [7] deals with Nuclear receptor subfamily 1 group I member 2 (Rattus norvegicus) (UniProt Q9R1A7). The experiment can be described thus: Rat pregnane X receptor (rPXR) activation by small molecules, qHTS assay (AID 1346983). Note: nearly all actives have a fitted effect of over 20% in size. The following applies: rPXR luciferase reporter cells, One-Glo luminescence, 24 h; max activation: hits give high values. The method in brief: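 Luminescent readout (One-Glo luciferase, 30 min room temperature) followed 24 hr compound treatment at 37 C of rPXR cells plated 2,000 per well and preincubated 5hr; qHTS format with compounds delivered in DMSO.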
Chain of Nuclear receptor subfamily 1 group I member 2 (Rattus norvegicus) (Q9R1A7 whole entry, looked up): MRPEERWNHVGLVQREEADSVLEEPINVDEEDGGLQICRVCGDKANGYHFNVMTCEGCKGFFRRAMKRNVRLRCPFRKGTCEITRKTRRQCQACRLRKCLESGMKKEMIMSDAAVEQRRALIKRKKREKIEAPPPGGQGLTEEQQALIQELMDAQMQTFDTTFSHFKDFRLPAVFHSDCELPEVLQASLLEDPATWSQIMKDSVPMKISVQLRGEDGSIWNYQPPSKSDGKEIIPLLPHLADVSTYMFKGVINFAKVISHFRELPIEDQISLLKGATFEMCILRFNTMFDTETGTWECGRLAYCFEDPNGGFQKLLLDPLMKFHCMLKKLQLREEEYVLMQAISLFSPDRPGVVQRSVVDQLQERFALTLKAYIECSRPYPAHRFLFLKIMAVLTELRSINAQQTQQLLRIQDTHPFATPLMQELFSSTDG

The target of experiment [8] is Nuclear receptor subfamily 1 group I member 2 (Homo sapiens) (UniProt O75469). As to the kind of experiment: CYP3A4 induction through human pregnane X receptor (PXR) by small molecules, qHTS assay (AID 1346984). Note: nearly all actives have a fitted effect of over 40% in size. Summed up: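 qHTS, concentration-response format: HepG2 DPX-2 line, PXR/CYP3A4-luc. Exposure 24 h, 37C. Substrate Luciferin-IPA 3uM final, 3 h. Detection One-Glo, 30 min RT.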
Chain of Nuclear receptor subfamily 1 group I member 2 (Homo sapiens) (O75469 whole entry, looked up): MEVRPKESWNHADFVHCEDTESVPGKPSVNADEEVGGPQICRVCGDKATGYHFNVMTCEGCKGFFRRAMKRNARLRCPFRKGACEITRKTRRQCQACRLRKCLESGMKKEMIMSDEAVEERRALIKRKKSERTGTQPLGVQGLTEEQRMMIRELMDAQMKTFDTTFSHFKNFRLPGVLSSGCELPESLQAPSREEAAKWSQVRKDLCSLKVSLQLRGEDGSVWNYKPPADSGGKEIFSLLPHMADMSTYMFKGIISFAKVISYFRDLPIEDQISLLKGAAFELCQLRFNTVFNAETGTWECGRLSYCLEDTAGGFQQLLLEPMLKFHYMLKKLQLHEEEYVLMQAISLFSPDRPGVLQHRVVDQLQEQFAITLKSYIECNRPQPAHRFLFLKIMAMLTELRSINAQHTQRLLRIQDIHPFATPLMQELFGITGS

The target is the same in experiment [9]. As to the kind of experiment: Human pregnane X receptor (PXR) activation by small molecules, qHTS assay (AID 1346985). Note: nearly all actives have a fitted effect of over 40% in size. Summed up: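 DPX-2 cells (HepG2 co-transfected with a PXR response element and a CYP3A4-promoter luciferase construct) were seeded at 2,000 per well, rested 5 hr at 37C, then exposed to DMSO-dissolved compounds for 24 hr. Activation was read as luciferase luminescence.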

Experiment [10] concerns the target Cytochrome P450 2D6 (Homo sapiens) (UniProt P10635). As to the kind of experiment: Cytochrome P450 Family 2 Subfamily D Member 6 (CYP2D6) small molecule antagonists: luciferase reporter qHTS assay (AID 1671196). Note: nearly all actives have a fitted effect of over 50% in size. Note: potency is the fitted concentration of half-maximal effect. Summed up:
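Luminescence (RLU), read 20 min after detection reagent, indicated CYP2D6 conversion of proluciferin to luciferin during a 1 h NADPH-dependent reaction at room temperature.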
For orientation: In a reporter assay the amount or activity of a reporter protein is the signal.

Experiment [11] deals with Cytochrome P450 2C19 (Homo sapiens) (UniProt P33261). As to the kind of experiment: Cytochrome P450 Family 2 Subfamily C Member 19 (CYP2C19) small molecule antagonists: luciferase reporter qHTS assay (AID 1671197). Note: nearly all actives have a fitted effect of over 65% in size. Note: potency is the fitted concentration of half-maximal effect. The method in brief: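 Luminescent readout of CYP2C19 activity: luciferin product detected 20 min after adding detection reagent. Before that, compound and enzyme-substrate mix preincubated 10 min at room temperature; NADPH-regenerating system started a 1 h, 37C reaction. Ketoconazole as positive control.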
Chain of Cytochrome P450 2C19 (Homo sapiens) (P33261 whole entry, looked up): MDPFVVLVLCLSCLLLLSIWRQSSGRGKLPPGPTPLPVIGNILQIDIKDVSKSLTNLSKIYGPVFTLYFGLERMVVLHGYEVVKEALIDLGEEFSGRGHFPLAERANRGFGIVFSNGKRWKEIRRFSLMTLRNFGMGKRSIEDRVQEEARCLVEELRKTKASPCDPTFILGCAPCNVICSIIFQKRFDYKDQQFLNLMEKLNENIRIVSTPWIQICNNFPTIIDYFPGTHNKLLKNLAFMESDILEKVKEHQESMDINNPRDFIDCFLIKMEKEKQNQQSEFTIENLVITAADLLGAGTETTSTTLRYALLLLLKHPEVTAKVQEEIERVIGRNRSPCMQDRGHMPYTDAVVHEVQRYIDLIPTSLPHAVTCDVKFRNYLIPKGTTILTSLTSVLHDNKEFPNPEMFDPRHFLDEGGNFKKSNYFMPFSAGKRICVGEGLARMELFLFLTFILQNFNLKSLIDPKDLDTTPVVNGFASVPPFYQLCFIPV

For experiment [12], the target named is Cytochrome P450 2C9 (Homo sapiens) (UniProt P11712). The experiment can be described thus: Cytochrome P450 Family 2 Subfamily C Member 9 (CYP2C9) small molecule antagonists: luciferase reporter qHTS assay (AID 1671198). Note: nearly all actives have a fitted effect of over 50% in size. Note: potency is the fitted concentration of half-maximal effect. Summed up:
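Enzyme-substrate mix preincubated with compound 10 min at room temperature; reaction started with NADPH regeneration solution, 1 h 37C. Luminescent luciferin product read after 20 min detection reagent.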

Experiment [13] addresses Cytochrome P450 1A2 (Homo sapiens) (UniProt P05177). The experiment can be described thus: Cytochrome P450 Family 1 Subfamily A Member 2 (CYP1A2) small molecule antagonists: luciferase reporter qHTS assay (AID 1671199). Note: nearly all actives have a fitted effect of over 50% in size. Note: potency is the fitted concentration of half-maximal effect. Summed up:
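CYP1A2 turnover of a luminogenic substrate was quantified after 1 h with NADPH regeneration at room temperature. Furafylline served as positive control.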

Experiment [14] has as its target Voltage-gated inwardly rectifying potassium channel KCNH2 (Homo sapiens) (UniProt Q12809). The experiment can be described thus: Human Ether-a-go-go-Related Gene (hERG) channel small molecule antagonists: fluorescence cell-based qHTS assay (AID 1671200). The method in brief:
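U2OS cells expressing the channel were plated at 1000 cells/well, incubated overnight at 37 C, then loaded with FluxOR II thallium-sensitive dye for 1 h at room temperature in the dark, with a further 10 min at room temperature before stimulation.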

In experiment [15] the target is Cytochrome P450 3A4 (Homo sapiens) (UniProt P08684). As to the kind of experiment: Cytochrome P450 Family 3 Subfamily A Member 4 (CYP3A4) small molecule antagonists: luciferase reporter qHTS assay (AID 1671201). Note: nearly all actives have a fitted effect of over 50% in size. Note: potency is the fitted concentration of half-maximal effect. The method in brief:
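P450-Glo CYP3A4 system with proluciferin substrate; compounds preincubated 10 min RT with enzyme-substrate mix, then NADPH regeneration added for 1 h RT. Detection reagent 20 min, luminescence read as relative luminescence units.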

The nature of experiment [16]: Caspase-3/7 induction in HepG2 cells by small molecules, qHTS cell viability counter screen (AID 1346981). Note: series mostly up to about 92 µM; nearly all actives have a fitted effect of over 30% in size. Summed up: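 Multiplexed with the caspase-3/7 assay: HepG2 cells, 16 hr compound treatment, CellTiter-Fluor viability detection by fluorescence.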
% is set by controls: 0 for no effect and ±100 for the full control effect.

Chain of Cytochrome P450 1A2 (Homo sapiens) (P05177 whole entry, looked up): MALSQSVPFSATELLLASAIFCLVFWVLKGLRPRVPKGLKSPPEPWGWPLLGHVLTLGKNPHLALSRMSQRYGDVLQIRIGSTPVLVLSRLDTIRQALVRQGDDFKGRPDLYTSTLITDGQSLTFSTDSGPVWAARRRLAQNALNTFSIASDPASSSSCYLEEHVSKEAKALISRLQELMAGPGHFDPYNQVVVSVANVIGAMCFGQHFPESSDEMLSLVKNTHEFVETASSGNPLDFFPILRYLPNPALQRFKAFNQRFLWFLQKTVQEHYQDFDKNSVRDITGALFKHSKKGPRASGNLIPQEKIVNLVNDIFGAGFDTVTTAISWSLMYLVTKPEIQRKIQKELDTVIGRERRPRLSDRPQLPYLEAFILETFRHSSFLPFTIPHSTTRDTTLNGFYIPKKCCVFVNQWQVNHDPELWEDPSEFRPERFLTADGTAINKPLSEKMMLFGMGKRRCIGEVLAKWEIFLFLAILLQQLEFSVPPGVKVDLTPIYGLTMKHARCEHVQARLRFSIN
Chain of Voltage-gated inwardly rectifying potassium channel KCNH2 (Homo sapiens) (Q12809 whole entry, looked up): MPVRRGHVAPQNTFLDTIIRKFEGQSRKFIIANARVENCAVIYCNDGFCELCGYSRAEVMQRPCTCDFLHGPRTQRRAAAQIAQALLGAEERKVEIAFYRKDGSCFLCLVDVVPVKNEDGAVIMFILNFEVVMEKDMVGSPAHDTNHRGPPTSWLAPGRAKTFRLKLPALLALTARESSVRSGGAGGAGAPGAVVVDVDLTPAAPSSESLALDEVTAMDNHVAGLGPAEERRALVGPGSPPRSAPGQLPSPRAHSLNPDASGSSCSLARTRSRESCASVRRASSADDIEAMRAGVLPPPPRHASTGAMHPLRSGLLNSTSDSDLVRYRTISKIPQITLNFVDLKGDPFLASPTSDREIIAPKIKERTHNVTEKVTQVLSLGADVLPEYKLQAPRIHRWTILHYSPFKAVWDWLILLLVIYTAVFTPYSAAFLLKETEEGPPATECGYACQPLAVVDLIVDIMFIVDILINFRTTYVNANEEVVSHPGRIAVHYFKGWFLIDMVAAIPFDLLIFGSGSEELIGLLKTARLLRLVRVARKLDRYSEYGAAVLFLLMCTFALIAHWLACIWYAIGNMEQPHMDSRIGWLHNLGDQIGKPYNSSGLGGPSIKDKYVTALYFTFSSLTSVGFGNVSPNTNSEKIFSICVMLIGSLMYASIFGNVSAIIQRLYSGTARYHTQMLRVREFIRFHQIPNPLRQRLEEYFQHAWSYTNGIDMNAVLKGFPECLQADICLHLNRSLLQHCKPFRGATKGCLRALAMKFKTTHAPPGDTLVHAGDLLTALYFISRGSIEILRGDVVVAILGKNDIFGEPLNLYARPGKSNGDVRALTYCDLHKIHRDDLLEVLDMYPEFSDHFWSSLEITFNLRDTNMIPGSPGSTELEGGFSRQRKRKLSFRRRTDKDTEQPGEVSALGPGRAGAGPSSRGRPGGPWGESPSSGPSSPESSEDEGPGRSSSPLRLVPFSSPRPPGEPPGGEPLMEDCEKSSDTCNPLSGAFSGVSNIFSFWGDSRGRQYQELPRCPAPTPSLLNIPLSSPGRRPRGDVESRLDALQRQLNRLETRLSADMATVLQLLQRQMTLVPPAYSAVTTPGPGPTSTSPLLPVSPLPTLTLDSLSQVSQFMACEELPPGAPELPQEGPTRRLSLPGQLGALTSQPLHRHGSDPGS
Chain of Cytochrome P450 3A4 (Homo sapiens) (P08684 whole entry, looked up): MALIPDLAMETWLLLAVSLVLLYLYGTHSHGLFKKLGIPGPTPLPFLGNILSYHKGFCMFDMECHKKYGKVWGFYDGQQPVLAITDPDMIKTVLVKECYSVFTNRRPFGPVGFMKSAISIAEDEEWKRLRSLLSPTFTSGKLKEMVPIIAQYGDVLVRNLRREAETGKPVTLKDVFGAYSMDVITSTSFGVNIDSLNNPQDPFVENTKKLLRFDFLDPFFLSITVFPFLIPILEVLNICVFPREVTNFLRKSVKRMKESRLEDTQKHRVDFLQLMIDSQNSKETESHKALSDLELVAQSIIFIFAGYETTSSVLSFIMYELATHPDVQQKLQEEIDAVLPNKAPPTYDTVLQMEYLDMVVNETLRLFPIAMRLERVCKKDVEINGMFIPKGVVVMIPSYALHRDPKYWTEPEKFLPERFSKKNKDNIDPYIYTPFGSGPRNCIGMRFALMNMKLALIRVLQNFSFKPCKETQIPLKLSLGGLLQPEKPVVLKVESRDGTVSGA
Chain of Thyrotropin-releasing hormone receptor (Homo sapiens) (P34981 whole entry, looked up): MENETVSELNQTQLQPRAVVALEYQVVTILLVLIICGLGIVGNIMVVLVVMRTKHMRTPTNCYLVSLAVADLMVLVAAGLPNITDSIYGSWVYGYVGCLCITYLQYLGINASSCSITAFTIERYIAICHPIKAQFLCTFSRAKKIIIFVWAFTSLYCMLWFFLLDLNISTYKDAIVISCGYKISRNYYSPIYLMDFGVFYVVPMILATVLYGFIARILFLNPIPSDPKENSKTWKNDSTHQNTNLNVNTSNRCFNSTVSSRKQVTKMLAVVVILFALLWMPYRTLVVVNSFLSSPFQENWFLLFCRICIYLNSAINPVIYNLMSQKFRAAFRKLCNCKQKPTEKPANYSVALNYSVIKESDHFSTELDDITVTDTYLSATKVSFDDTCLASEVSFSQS
Chain of Cytochrome P450 2D6 (Homo sapiens) (P10635 whole entry, looked up): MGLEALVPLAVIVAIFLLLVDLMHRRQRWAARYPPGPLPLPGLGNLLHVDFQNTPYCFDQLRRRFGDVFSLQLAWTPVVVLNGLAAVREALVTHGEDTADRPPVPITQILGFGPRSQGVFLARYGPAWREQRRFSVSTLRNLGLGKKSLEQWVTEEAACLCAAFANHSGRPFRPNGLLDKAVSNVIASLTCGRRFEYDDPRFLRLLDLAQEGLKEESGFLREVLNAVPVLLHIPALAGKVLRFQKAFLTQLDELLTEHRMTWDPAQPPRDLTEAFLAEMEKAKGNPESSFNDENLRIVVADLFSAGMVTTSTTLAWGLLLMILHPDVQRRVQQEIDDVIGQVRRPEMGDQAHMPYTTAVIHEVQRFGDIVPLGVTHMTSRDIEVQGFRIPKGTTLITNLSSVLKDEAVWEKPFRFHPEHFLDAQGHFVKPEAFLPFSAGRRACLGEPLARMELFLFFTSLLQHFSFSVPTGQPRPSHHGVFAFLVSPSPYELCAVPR
Chain of Cytochrome P450 2C9 (Homo sapiens) (P11712 whole entry, looked up): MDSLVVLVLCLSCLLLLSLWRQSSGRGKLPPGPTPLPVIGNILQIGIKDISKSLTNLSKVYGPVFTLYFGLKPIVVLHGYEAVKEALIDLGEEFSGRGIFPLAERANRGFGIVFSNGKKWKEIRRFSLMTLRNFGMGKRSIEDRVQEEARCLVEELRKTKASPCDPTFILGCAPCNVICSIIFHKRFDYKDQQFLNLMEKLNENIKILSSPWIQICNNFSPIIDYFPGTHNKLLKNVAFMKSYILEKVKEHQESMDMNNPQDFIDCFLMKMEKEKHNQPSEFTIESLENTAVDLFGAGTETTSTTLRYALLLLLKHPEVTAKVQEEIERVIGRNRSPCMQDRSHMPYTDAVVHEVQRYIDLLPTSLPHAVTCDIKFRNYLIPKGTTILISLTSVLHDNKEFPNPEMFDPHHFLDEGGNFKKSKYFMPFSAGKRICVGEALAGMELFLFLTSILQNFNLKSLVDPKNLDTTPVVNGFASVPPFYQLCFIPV

With `OCCN1C[C@H](O)[C@@H](O)[C@H](O)[C@H]1CO`, the result in experiment [1], in experiment [3] and in [5] was inactive. The Potency entry in experiment [2], in experiment [4], in [6], in experiment [8], in [9] and in experiment [10] was “inactive” each time. The Potency entry in experiment [11], in experiment [12], in [13], in [14] and in experiment [15] was “inactive” in each case. The max activation in experiment [7] is -2.71%.

On to `CC(C)(O)C(=O)c1ccc(OCCO)cc1`, for which the result in [1], in [3], in [5] and in experiment [16] was inactive. For the same molecule, the Potency entry in [2], in experiment [4], in experiment [6], in experiment [10], in experiment [11] and in experiment [14] was “inactive” in each case. Further, the Potency result in experiment [15] was “inactive”. In experiment [13], the Potency was 35.6 µM (active).

Regarding `CCCCCCCCCCC1CO1` (centres undefined), the molecule was classed as inactive in experiment [1], in [3], in experiment [5] and in [16]. In addition, the Potency result in experiment [2], in experiment [4], in experiment [6], in [11], in [12] and in [13] was “inactive” each time. The Potency result in experiment [14] and in [15] was “inactive” each time.

Consider `C=CCSCC1Nc2cc(Cl)c(S(N)(=O)=O)cc2S(=O)(=O)N1` (centres undefined), for which the result in [1], in experiment [3], in [5] and in experiment [16] was inactive. Further, the Potency entry in experiment [2], in experiment [4] and in experiment [11] was “inactive” throughout. Moreover, in [7], the max activation is 0.305%.

Regarding `CC(=O)CCc1ccc(O)cc1`, the molecule was classed as inactive in experiment [1], in experiment [3], in experiment [5] and in experiment [16]. In addition, the Potency result in experiment [2], in [4], in [6], in experiment [12], in [13] and in experiment [14] was “inactive” in each case. The Potency entry in experiment [15] is “inactive”. Further, the Potency in [11] is 20 µM (active).

With `C[N+](C)(C)CC[N+]1(C)Cc2c(Cl)c(Cl)c(Cl)c(Cl)c2C1`, the molecule was classed as inactive in experiment [1], in [3] and in [5]. Besides, the Potency entry in experiment [2], in [4], in [6], in [8], in [9] and in [11] was “inactive” each time. Besides, the Potency entry in [12], in [13], in experiment [14] and in experiment [15] was “inactive” each time. The max activation in experiment [7] is -3.39%. The Potency in experiment [10] is 1.55 µM (active).

`COc1ccc(COC=O)cc1`: the molecule was called inactive in [1], in experiment [3], in experiment [5] and in experiment [16]. For the same molecule, the Potency result in experiment [2], in [4], in [6], in experiment [10], in experiment [11] and in [14] was “inactive” each time. Also, the Potency result in [15] was “inactive”. Also, in experiment [13], the Potency was 63.3 µM (active).

Take `CCCCC1CCCCC(=O)O1` (centres undefined): the molecule was called inactive in experiment [1], in experiment [3], in experiment [5] and in [16]. Further, the Potency result in [2], in experiment [4], in [6], in experiment [10], in experiment [12] and in [14] was “inactive” each time. Moreover, the Potency result in experiment [15] was “inactive”.

Consider `CC(C)(C)OC(=O)N1C[C@@H](F)C[C@H]1C(=O)O`, for which the molecule was classed as inactive in experiment [1], in [3], in experiment [5] and in experiment [16]. For the same molecule, the Potency result in experiment [2], in experiment [4], in experiment [6], in [10] and in experiment [14] was “inactive” each time. Further, in experiment [15], the Potency was 36.8 µM (active).

As to `CCCCCCC(=O)OCC`, the molecule was classed as inactive in experiment [1], in experiment [3], in [5] and in experiment [16]. Moreover, the Potency entry in experiment [2], in experiment [4], in experiment [6], in [10], in [11] and in [14] was “inactive” throughout. In experiment [15], the Potency entry is “inactive”. In addition, the Potency in [12] was 71 µM (active).
